L3MBTL1 inh: qHTS Assay for the Inhibitors of L3MBTL1; 230,000 compounds, 0.66% hits; Lethal(3)malignant brain tumor-like protein 1 (Homo sapiens), Q9Y468; AlphaScreen L3MBTL1–H3K9me1 peptide binding; Potency, µM (titrated, usually from 57.1 µM), for inactives: at the top dose activity, negative = inhibition, most hits filed as inhibitors; further: on the % scale 0 is the no-effect control and ±100 the full control effect; nearly all actives have a fitted effect of over 60% in size
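L3MBTL1 (50 nM) pre-complexed 30 min with biotinylated H3(1-15)K9me1 peptide (75 nM), then compounds added for 30 min at room temperature; AlphaScreen streptavidin donor/nickel chelate acceptor beads (10 ug/mL final) read after 30 min dark incubation.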
BAZ2B inh: qHTS Assay for Inhibitors of BAZ2B. Potency, µM (doses to about 114 µM), for the others: top-dose activity change, negative = inhibition, usual class: inhibitors. 360,000 compounds, 4.4% hits. Bromodomain adjacent to zinc finger domain protein 2B (Homo sapiens), Q9UIF8. AlphaScreen BAZ2B-H3K14Ac peptide displacement; further: on the % scale 0 is the no-effect control and ±100 the full control effect; nearly all actives have a fitted effect of over 60% in size
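Inhibition is scored as reduced AlphaScreen emission. The BAZ2B/b-H3(5-23)K14Ac complex (50 nM each) in PBS pH 7.4, 0.01% Tween-20 meets compound (up to 110 uM) for 30 min at RT before bead addition.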
G9a inh: qHTS Assay for Inhibitors of Histone Lysine Methyltransferase G9a; G9a H3K9 monomethylation, AlphaScreen, 2 h; Potency, µM (highest dose often 102 µM), for inactives: at the highest dose activity, negative = inhibition, usual class: inhibitors; AID 504332, 2011; 350,000 compounds, 8.8% hits; further: on the % scale 0 is the no-effect control and ±100 the full control effect; nearly all actives have a fitted effect of over 75% in size
Target sequence (Q96KQ7 913-1193 limits assumed): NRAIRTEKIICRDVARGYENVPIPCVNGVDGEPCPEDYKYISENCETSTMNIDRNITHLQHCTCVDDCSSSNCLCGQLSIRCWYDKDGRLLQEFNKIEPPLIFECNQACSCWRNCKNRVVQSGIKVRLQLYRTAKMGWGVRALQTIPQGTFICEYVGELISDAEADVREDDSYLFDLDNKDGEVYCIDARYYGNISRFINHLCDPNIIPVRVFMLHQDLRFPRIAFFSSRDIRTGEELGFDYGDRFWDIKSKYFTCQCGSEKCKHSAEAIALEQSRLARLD
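Enzyme 20 nM + cpd, 15 min RT; add b-H3K9 pep 500 nM / SAM 20 uM; 2 h RT; anti-H3K9me1 Ab 0.5 ug/mL + SA donor / anti-rabbit acceptor beads 20 ug/mL each, 10 min; AlphaScreen read.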
HP1b binding inh: HTS for Inhibitors of HP1-beta Chromodomain Interactions with Methylated Histone Tails; Chromobox protein homolog 1 (Homo sapiens), P83916; AlphaScreen HP1-beta / biotin-H3K9me3 peptide binding; Potency, µM (series often up to 114 µM), without a hit: top-dose activity change, negative = inhibition, most hits filed as inhibitors; 390,000 compounds, 0.56% hits; AID 540317, 2011; further: nearly all actives have a fitted effect of over 70% in size
Target sequence (P83916 whole entry, looked up): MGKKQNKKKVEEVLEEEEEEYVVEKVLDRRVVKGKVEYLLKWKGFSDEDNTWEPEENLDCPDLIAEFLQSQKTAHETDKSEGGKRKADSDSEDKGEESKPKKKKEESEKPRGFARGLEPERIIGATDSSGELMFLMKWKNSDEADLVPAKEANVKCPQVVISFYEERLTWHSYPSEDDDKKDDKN
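AlphaScreen: HP1-beta (50 nM) preformed 30 min with biotin-H3(1-18)K9me3 peptide (50 nM) in PBS pH 7.4, 0.01% Tween-20. Compound added for 30 min at RT, then streptavidin donor/nickel chelate acceptor beads (10 ug/mL) for 30 min.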
JMJD2A Tudor: qHTS Assay for Inhibitors of JMJD2A-Tudor Domain | 390,000 compounds, 4.4% hits | AlphaScreen JMJD2A-Tudor / H3K4me3 peptide binding | Potency, µM (doses to about 114 µM), for the others: top-dose activity change, negative = inhibition, usual class: inhibitors | Lysine-specific demethylase 4A (Homo sapiens), O75164; further: on the % scale 0 is the no-effect control and ±100 the full control effect; nearly all actives have a fitted effect of over 50% in size
The depositor's hits bear a star; ? = inconclusive; / = no result shown; [ ] = dose if it differs, or a comment. This is a sample that favours compounds with a hit; in the whole collection about 11% have one here. The call rests on the fitted dose curve; in most records, active means well fitted inhibition curve with a large enough effect; inconclusive means small, poorly fitted or top-dose-only effect; inactive means no such curve, though single readings can be large or run the other way. Potency means the concentration at half of the fitted maximal effect.

SMILES | L3MBTL1 inh | BAZ2B inh | G9a inh | HP1b binding inh | JMJD2A Tudor
O=C(CCN1C(=O)C2C3CCC(C3)C2C1=O)Nc1ccc(F)cc1 (centres undefined) | / | -4% | 13% | 3% | -5%
COc1ccc(C2c3c(oc4ccc(C)cc4c3=O)C(=O)N2CCCN2CCOCC2)cc1OC (centres undefined) | / | 2% | -21%[59 µM] | 48% | -11%
CCN(CC)CCn1c(=S)[nH]c2cc3c(cc2c1=O)OCO3 | 0% | -4% | 45µM* | 12% | 45µM*
CCOC(=O)CSc1nc2c(c(=O)[nH]c(=O)n2C)n1CCc1ccccc1 | -1% | 3% | -1% | 19% | -8%
Cc1nn(C)c(C)c1NC(=O)CCl | 9% | 35µM* | 45µM* | 17% | -26%
Cc1cc(C)n(-c2nc3cc(Cl)c(Cl)cc3nc2Nc2ccc(F)cc2C)n1 | / | 4% | 1%[59 µM] | 38% | 6%
O=C(NC(=S)Nc1ccccc1)c1cccs1 | / | -35% | -12%[59 µM] | -6% | -20%
C#CCOCCOCCOCCNc1nc(N2CCN(C(=O)[C@H](CCC(=O)O)n3cc(C(N)[C@H](C)CC)nn3)CC2)nc(N2CCN(C(=O)[C@H](CCC(=O)O)n3cc(C(N)[C@H](C)CC)nn3)CC2)n1 (some centres undefined) | -2% | 79µM* | -33%[12.7 µM] | -16% | ?
O=C(Nc1nccs1)c1cc(-c2ccco2)nc2ccccc12 | 14µM* | 50µM* | ? | -6% | -32%
COc1ccc(C(=S)N2CCCCCC2)cc1 | ? | 3% | 6.3µM* | ? | 89µM*
C=CCn1c(SCc2nc3ccccc3c(=O)[nH]2)nc2ccccc2c1=O | / | 4% | 7.9µM* | 23% | -16%
CCN(c1ccc(NC(=O)c2ccc(Cl)nc2)cc1)C(C)C | ? | ? | 22µM* | 29% | -15%
O=C(N=Nc1c(O)n(Cc2ccccc2)c2ccccc12)c1ccc(O)cc1 | -6% | -5% | 15%[59 µM] | 15% | -19%
CCC(C)Sc1nc2c(c(=O)[nH]c(=O)n2C)n1Cc1ccc(Cl)cc1 (centres undefined) | 2% | 6% | ? | 4% | -37%
COc1cc(NC(C)CCCN)c2ncccc2c1 (centres undefined) | -10% | 56µM* | 13µM* | -6% | ?
COc1ccccc1CCNC(=O)c1ccc2c(c1)c(C)c(C)n2C | / | ? | -33%[59 µM] | ? | ?
Cc1ccc(S(=O)(=O)Nc2csc(C)c2C(=O)O)cc1 | 7.9µM* | 45µM* | 40µM* | 19% | -15%
Nc1nc(-c2nc3ccccc3[nH]2)cs1 | -16% | -26% | ? | 34% | -33%
O=S(=O)(NCc1ccc(F)cc1)c1ccc(Br)cc1Br | 12% | 29% | -1%[0.501 µM] | 62% | 12%
O=C(CCc1nnc(Cc2ccc3c(c2)OCO3)o1)NCc1nc2ccccc2s1 | 0% | 1% | 45µM* | 53% | -23%
O=[N+]([O-])c1ccc(N=Nc2ccc(O)cc2O)cc1 | / | 32µM* | 40µM* | 15% | -8%
O=C(O)c1cc(O)ccc1N=Nc1ccccc1 | / | -9% | 6%[12.7 µM] | 42% | 14%
C=CCOc1ccc(C=CC(=O)c2c(O)c(OC)c(OC)c(OC)c2OC)cc1 | / | / | / | 50µM* | 14µM*
CC(Oc1ccccc1)C(=O)Nc1ccc(OCc2cc(=O)n3ccsc3n2)cc1 (centres undefined) | / | -3% | -7%[59 µM] | 17% | -18%
COc1cccc(/C=N/NC(=O)c2cnccn2)c1O | ? | 79µM* | 6% | 51% | -17%[11.4 µM]
SMILES | L3MBTL1 inh | BAZ2B inh | G9a inh | HP1b binding inh | JMJD2A Tudor
Cc1ccc(C)c(Nc2nc(-c3cccnc3)cs2)c1 | / | -32% | 20%[2.33 µM] | 31% | ?
COc1ccccc1CNC(=O)c1ccc(S(=O)(=O)N(C)c2ccccc2)cc1 | 11% | 9% | -33% | 28% | -3%
Cc1cccc(NC(=O)C2CCCC2)c1 | -2% | 13% | 25%[59 µM] | 19% | -4%
S=c1[nH]nc(-c2cc(-c3ccccc3)n[nH]2)n1/N=C/C=C/c1ccccc1 | -16% | -27% | 8.9µM* | 20% | ?
Cc1ccccc1Cn1cc(S(=O)(=O)c2ccc(Cl)cc2)c(=O)c2cc3c(cc21)OCO3 | / | -2% | 1%[59 µM] | 28% | -21%
CCN(CC)CCOc1ccc(/C(=C(\Cl)c2ccccc2)c2ccccc2)cc1 | -4% | ? | / | ? | 32µM*
Cc1ccc(S(=O)(=O)N(C)C)cc1NC(=O)COC(=O)/C=C/c1ccc(F)cc1 | -2% | 9% | -40% | 9% | -13%
C=CCn1c(COc2ccccc2)nnc1SCC(=O)Nc1ccc2c(c1)OCCO2 | -5% | -27% | 0% | 9% | -13%
CCOc1ccc(C2c3c(ncn(-c4ccccc4)c3=N)Oc3ccc4ccccc4c32)cc1OCC (centres undefined) | / | / | / | / | 40µM*
CCN1CCN(c2ccc(S(=O)(=O)N3CCOCC3)cc2NC(=O)c2ccccc2SC)CC1 | 0% | -4% | 32µM* | 14% | -9%
Clc1ccc(-c2nnc(SCc3nc4ccccc4[nH]3)o2)c(Cl)c1 | 0% | -1% | 8.9µM* | 13% | -1%
CCOC(=O)c1sc(NNC(=O)c2ccc(C)cc2)nc1C | -7% | -3% | ? | 38% | -12%
Cc1ccc2nc(-c3cc(N)cc(N)c3)oc2c1 | -4% | 50µM* | -42%[59 µM] | -30% | ?
O=[N+]([O-])c1ccc(Oc2cc(NC3CCCCCCC3)c([N+](=O)[O-])cc2[N+](=O)[O-])cc1 | -13% | ? | 40µM* | -3% | ?
O=C(Nc1ccc(N2CCOCC2)cc1)c1ccncc1 | -25% | -4% | -5%[59 µM] | 7% | -14%
CN(C)/C=C/C(=O)c1ccc(Br)cc1 | 5% | -11% | -8%[59 µM] | 20% | -20%
CCN1CCN(C(=O)c2ccc3c(c2)S(=O)(=O)c2ccccc2C3=O)CC1 | / | -31% | 50µM* | 38% | 6%
CCc1cccc(CC)c1NC(=O)C(Cc1ccccc1)NS(=O)(=O)c1cccc2nsnc12 (centres undefined) | / | / | ? | 11% | -29%
O=C(CN1C(=O)COc2ccc(S(=O)(=O)N3CCOCC3)cc21)N1CCN(c2ccccc2)CC1 | / | 17% | 4%[59 µM] | 68% | -15%
CC1=CSC2=NC(=O)/C(=C\c3cccn3-c3ccccc3)C(=N)N12 | -10% | -7% | 2%[59 µM] | 1% | ?
COc1ccc(C(=O)NC(=S)Nc2ccc(N3CCCC3)cc2)cc1 | -17% | -28% | ? | -10% | -19%
